From PubChem
RN4220 kill = kills Staphylococcus aureus RN4220; S. aureus RN4220 growth, OD600, 16 h; hit rate 0.33% among 330,000; inhibition, % (test concentration not listed); in the data active means inhibition above about 85%;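 further: plate controls were untreated cells for no effect and reference antibiotic for full effect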
CCHF vOTU inh-1 = blocks the CCHF virus ovarian tumor domain protease; CCHFV vOTU protease, Pep-AMC fluorescence; inhibition, % at 11.5 µM; hit rate 0.55% among 370,000; AID 651958; further: 0% = vehicle wells with enzyme and 100% = no enzyme wells
PfHsp40 yeast = compounds rescuing yeast from Plasmodium falciparum HSP40 toxicity; S. cerevisiae expressing PfHsp40, growth rescue, ATP luminescence; growth rescue, % at 12.5 µM; hit rate 0.68% among 340,000; AID 504582; in the data active means growth rescue above about 28%, passing the limit was not always enough;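 further: yeast W303a lacking pdr1 and pdr3 grown in galactose medium; growth measured after three days at 30 °C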
ugtP null kill = kills S. aureus RN4220 lacking UgtP | growth inhibition, % (no concentration beside the values) | hit rate 0.54% among 330,000 | S. aureus RN4220 ugtP deletion, OD600 growth, 16 h; in the data active means growth inhibition above about 68%;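 further: plate controls were untreated wells for no effect and antibiotic for full effect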
Mtb hypoxia rep = reduces hypoxia-regulated biosensor signal in M. tuberculosis; hit rate 0.1% among 300,000; AID 1159583; fluorescence inhibition, % (no concentration beside the values); M. tuberculosis hypoxia-regulated fluorescent reporter, fluorescence; in the data active means fluorescence inhibition mostly above about 23%, no sharp cut-off; inactive means mostly below about 17%
BH1578 lux ind = inducers of Vibrio cholerae quorum light production without autoinducers; V. cholerae BH1578 lux reporter, luminescence, 6 h; activation, % at 18.7 µM; hit rate 0.16% among 350,000; AID 588436; in the data active means activation mostly above about 9.7%, no sharp cut-off
CCHF vOTU inh-2 = CCHFV vOTU protease inhibition, confirmation | shares compounds with CCHF vOTU inh-1 | Recombinant CCHFV vOTU, Pep-AMC fluorescence | inhibition, % at 11.5 µM | hit rate 17% among 1,900
* = called active by the depositor; i = inactive; · = no result shown. In the library only some 1.7% were active in any assay of this set; here they are far more common. Unless noted, no stated cut-off is given here; in the data, active means inhibition above about 30%; inactive means the rest.

SMILES | RN4220 kill | CCHF vOTU inh-1 | PfHsp40 yeast | ugtP null kill | Mtb hypoxia rep | BH1578 lux ind | CCHF vOTU inh-2
COc1ccc(C(C)=O)c2c(O)cccc12 | 5 | 31* | -1 | -13 | 8 | i | -17
N#CC(=Cc1ccc(O)c(O)c1)C(=O)Nc1ccccc1 | 12 | · | · | -13 | 14 | · | ·
Cc1ccc(C(=O)OCC(=O)c2c[nH]c3ccccc23)cc1 | 2 | 4 | 1 | 4 | -5 | i | ·
Cn1ncc([N+](=O)[O-])c1C(=O)NN=Cc1cccc([N+](=O)[O-])c1 | -2 | · | · | 7 | 1 | · | ·
COc1ccc(C=C2SC(=S)NC2=O)cc1 | · | 25 | 0 | · | · | i | ·
Oc1ccc(C=Nn2c(-c3ccccc3)n[nH]c2=S)cc1 | 3 | · | · | -1 | 4 | · | ·
Cc1ccc(C(=O)NC(=S)Nc2ccc(N3CCOCC3)cc2)cc1C | 1 | 12 | -1 | 25 | 22 | -1 | ·
C/C(=C\C(=O)c1ccccc1)Nc1ccc(O)cc1 | 10 | 76* | 1 | 19 | 1 | 0 | -3
CC(NC(=O)OCc1ccccc1)C(=O)NNC(=O)C(C)NC(=O)OCc1ccccc1 (stereo not given) | 6 | · | · | 8 | 19 | · | ·
CCCCCCCCN1C(=O)[C@@H](CC(=O)NCc2cccs2)C[C@@]2(C(=O)OC)C1=C[C@H](C(C)C)O[C@@H]2C1CC1 | · | 39* | · | · | · | · | 20
COC(=O)[C@]12C[C@H](CC(=O)N3CCOCC3)C(=O)N(CCC3=CCCCC3)C1=C[C@H](C(C)(C)C)O[C@@H]2C | · | 30* | · | · | · | · | -8
O=C(CN1C2CCCC1CC(NC(=O)c1ccccc1)C2)Nc1ccccc1 (stereo not given) | 6 | 30* | 0 | 3 | 13 | 0 | -17
CC(=O)c1cccc(NC(=O)CSc2ccc(-c3ccccn3)nn2)c1 | -1 | 9 | -1 | 6 | 10 | 0 | ·
C=CC[C@H](CC(=O)N(CCO)Cc1ccccc1)C(=O)N[C@@H](COC(=O)[C@@H](CC=C)CC(=O)OC(C)(C)C)Cc1c[nH]c2ccccc12 | · | 33* | 4 | · | · | 0 | 2
CCCCC[C@H](C)N1C[C@@H](COCc2ccccc2)Oc2cc(N3CCC[C@H]3C(N)=O)ccc2S1(=O)=O | · | 35* | · | · | · | · | 2
CC(C)NC(=O)C(C#N)=Cc1ccc(N(C)C)c(Br)c1 | 7 | · | · | -9 | 3 | · | ·
Cc1cc2c(cc1C)CSC(c1ccccc1O)SC2 | -3 | -3 | 12 | -20 | -13 | 0 | ·
COc1cccc(OCc2cc(C(=O)N(C)C3CCOCC3)no2)c1 | 2 | 30* | 0 | 1 | 3 | 2 | -10
CCOC(=O)c1sc(NC(=O)Nc2cccc(Cl)c2)cc1C | 92* | 30* | 1 | 88* | -3 | 0 | 0
NC(N)=NS(=O)(=O)c1ccc(NC(=S)NC(=O)/C=C/c2ccc(F)cc2)cc1 | 2 | 12 | -1 | 2 | 5 | i | ·
Fc1ccc(COc2ccccc2CNCc2ccncc2)cc1 | 6 | 9 | -1 | -3 | 7 | i | ·
COc1ccc(OC)c(/C=C2\SC(=S)N(NS(=O)(=O)c3ccc(C)cc3)C2=O)c1 | 19 | 33* | 3 | -32 | 5 | i | 8
Cc1c(/C=N/NC(N)=O)c2ccccn2c1C(=O)c1ccncc1 | · | 32* | 0 | · | · | i | -3
CC(C)(C)OC(=O)CC1CC=CCC(CC(=O)NCCO)C(=O)NC(Cc2ccccc2)COC1=O (stereo not given) | 7 | · | · | 0 | 8 | · | ·
OC(c1ccc(Cl)c(F)c1)c1ncc(-c2ccccc2C(F)(F)F)[nH]1 (stereo not given) | · | -1 | · | · | · | i | ·
SMILES | RN4220 kill | CCHF vOTU inh-1 | PfHsp40 yeast | ugtP null kill | Mtb hypoxia rep | BH1578 lux ind | CCHF vOTU inh-2
COc1ccc(CNC(=O)C2CC=CC3CCN(Cc4ccc(Cl)c(Cl)c4)C(=O)C32)cc1 (stereo not given) | -10 | · | · | 14 | 10 | · | ·
O=C(NN=Cc1cn(-c2cccs2)nc1-c1ccccc1)c1ccccc1Cl | 9 | · | · | 46 | -1 | · | ·
O=C(Cc1ccc(NC(=O)C2CCCN(C(=O)c3ccccc3)C2)cc1)Nc1cccc(C(=O)N2CCCCC2)c1 (stereo not given) | · | 32* | · | · | · | · | -21
CCCSc1nc2c(cnn2-c2ccccc2)c(=O)n1N | 4 | 8 | 2 | 6 | 10 | 1 | ·
COC(=O)[C@]12C[C@H](CC(=O)NCCC(C)C)C(=O)N(CCC3=CCCCC3)C1=C[C@H](C(C)(C)C)O[C@@H]2C | · | 30* | · | · | · | · | 5
Cc1ccc(N/C=C2/Sc3ccccc3NC2=O)cc1 | 0 | 31* | -1 | 3 | 14 | 2 | -9
Cc1[nH][nH]c(=O)c1C(c1c(C)[nH][nH]c1=O)c1cn(Cc2cccc3ccccc23)c2ccccc12 | 50 | 48* | 0 | 94* | · | i | 13
Cc1cccc(NC(=O)c2sc3nc4c(c(-c5cccs5)c3c2N)CN(C)CC4)c1 | -9 | 30* | 0 | 28 | · | -2 | 48*
CCOC(=O)C1C2COc3ccc(OC)cc3C2N2C(=O)CNC(=O)[C@@]12C (stereo not given in full) | 4 | · | · | 3 | 5 | · | ·
COc1cccc(NC(=O)CSc2nc3ccccc3cc2Cc2ccccc2)c1 | -5 | 11 | 2 | 14 | 13 | 0 | ·
COc1cc(/C=N/NC(=O)C(Cc2c[nH]c3ccccc23)NC(=O)OCc2ccccc2)cc([N+](=O)[O-])c1O (stereo not given) | · | 35* | 0 | · | · | 0 | 10
COc1ccc(NC(=O)COC(=O)c2cc(SC)ccc2Cl)c(OC)c1 | 2 | 30* | -1 | 6 | 6 | i | -13
O=[N+]([O-])c1ccc(-c2nnc3n2CCCCC3)cc1 | 2 | 4 | 0 | 3 | -1 | -1 | ·
